The experiment concerns AmpC beta-lactamase (E. coli). Description: AmpC inhibition relative to DMSO; higher = more inhibition. The method, then:
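Aggregation counter-screen: inhibition of E. coli AmpC beta-lactamase (5 nM, nitrocefin substrate, 50 mM sodium phosphate pH 7.0, RT, 5 min) by KAT inhibitors at 4, 11, 33 and 100 uM, with or without 0.01% Triton X-100. Percent inhibition is relative to DMSO controls. Four technical replicates.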

[1] abbreviates: 4 µM, detergent: 0.01% Triton X-100.
The mark [2] stands for this setting: 11 µM, detergent: 0.01% Triton X-100.
The mark [3] stands for this setting: 33 µM, detergent: 0.01% Triton X-100.
Where [4] appears, read: 100 µM, detergent: 0.01% Triton X-100.
Where [5] appears, read: 100 µM, detergent: no detergent.

± gives the standard deviation of the averaged measurements.

As to `CC(Cc1ccc(O)c(O)c1)C(C)Cc1ccc(O)c(O)c1` (stereo not given), the AmpC inhibition is, setting by setting: under setting [1], 0.262 ± 1.6%; (4 µM, detergent: no detergent) 2.98 ± 9.9%; under setting [2], -1.09 ± 14%; (11 µM, detergent: no detergent) 23.2 ± 4%; under setting [3], 1.16 ± 12%; (33 µM, detergent: no detergent) 47.4 ± 7.5%. Moreover, the AmpC inhibition by setting is: under setting [4], -4.88 ± 5.5%; under setting [5], 86 ± 2.8%.

With `CC(C)([C@](C1=O)(C2=O)C/C=C(C)\C)[C@@H](C[C@]31C[C@@H](C(C)(OC3=C2C(C4=CC(O)=C(C=C4)O)=O)C)C/C=C(C)\C)C/C=C(C)\C`, the AmpC inhibition reads like this: under setting [1], 8.42 ± 5.3%; (4 µM, detergent: no detergent) 13.3 ± 3.5%; under setting [2], 4.79 ± 3.2%; (11 µM, detergent: no detergent) 90 ± 9.4%; under setting [3], 4.67 ± 6.9%; (33 µM, detergent: no detergent) 93.15 ± 0.89%. The AmpC inhibition by setting is: under setting [4], 2.77 ± 1.7%; under setting [5], 92.3 ± 0.78%.

For the compound `COc1cc(/C=C/C(=O)CC(=O)/C=C/c2ccc(O)c(OC)c2)ccc1O`, the AmpC inhibition by setting is: under setting [1], 10.4 ± 4.2%; (4 µM, detergent: no detergent) 5.89 ± 9%; under setting [2], 5.4 ± 4.4%; (11 µM, detergent: no detergent) 39.2 ± 7.2%; under setting [3], -1.8 ± 2.5%; (33 µM, detergent: no detergent) 71.1 ± 12%. The AmpC inhibition is -2.46 ± 13% under setting [4] and 67.3 ± 7.6% under setting [5].

Take `CC1=NN(c2ccc(C(=O)O)cc2)C(=O)/C1=C\c1ccc(-c2cc(C)c(C)cc2[N+](=O)[O-])o1`: the AmpC inhibition by setting is: under setting [1], 1.81 ± 2.9%; (4 µM, detergent: no detergent) -0.0252 ± 5.8%; under setting [2], 8.78 ± 2.2%; (11 µM, detergent: no detergent) -41.4 ± 11%; under setting [3], 5.34 ± 3.4%; (33 µM, detergent: no detergent) -43.6 ± 23%. The AmpC inhibition runs as follows: under setting [4], 5.65 ± 3.5%; under setting [5], 4.46 ± 2.3%.

On to `CC1(C)CCC2=C(O1)c1ccccc1C(=O)C2=O`, for which the AmpC inhibition by setting is: under setting [1], 10.1 ± 3.2%; (4 µM, detergent: no detergent) 0.565 ± 6.8%; under setting [2], 2.63 ± 1.6%; (11 µM, detergent: no detergent) -4.82 ± 5.1%; under setting [3], 6.33 ± 3.7%; (33 µM, detergent: no detergent) -16.2 ± 7.7%. Moreover, the AmpC inhibition runs as follows: under setting [4], -0.871 ± 3.1%; under setting [5], 4.94 ± 2%.
